# According to PubChem BioAssay (EPA / NIEHS):
# Inconclusive results are not listed. Active and inactive are the calls of the source. How the source made its calls, unless noted: active means hit-call score of the fitted dose curve at least 0.9, where 1 is the maximum; inactive means score below 0.9.
# Legend:
# [1] = BSK_BT_Bcell_Proliferation: Viability Assessment in the BioMAP Diversity Plus: BT Assay for B cell Proliferation (AID 2284227); conditions: primary human B cells with PBMC
# How it was run: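 Read-out is absorbance at 560 nm from sulforhodamine B staining of total protein, reflecting relative cell numbers in a human B cell and PBMC co-culture after 72 h of chemical exposure. Values were referenced to DMSO.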
# [2] = read-out: Interleukin 6 (IL6), IL6 (gene 3569); test: BSK_BT_xIL6: BioMAP Diversity Plus: BT Assay for Interleukin 6 (IL6) Biomarker Activity (AID 2284228); conditions: primary human B cells with PBMC
# How it was run: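 Readout: secreted IL-6 via Luminex xMAP multiplex, 24 h post-dosing. System: primary human B cells co-cultured with PBMC. Signal change scored relative to DMSO vehicle, positive fitting direction.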
# [3] = read-out: Interleukin 17A (IL17A), IL17A (gene 3605); test: BSK_BT_xIL17A: BioMAP Diversity Plus: BT Assay for Interleukin 17A (IL17A) Biomarker Activity (AID 2284229); conditions: primary human B cells with PBMC
# How it was run: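 Luminex xMAP readout of secreted IL-17A; human B cell + PBMC co-culture; 24 h post-dose; positive-direction fit vs DMSO negative control.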
# [4] = read-out: Vascular cell adhesion molecule 1 (VCAM1), VCAM1 (gene 7412); test: BSK_MyoF_VCAM1: BioMAP Diversity Plus: MyoF Assay for Vascular cell adhesion molecule 1 (VCAM1) Biomarker Activity (AID 2284231); conditions: primary human lung fibroblasts
# How it was run: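 MyoF system, lung fibroblasts; 24 h post-dose; VCAM-1 by ELISA; gain-of-signal fit vs DMSO baseline.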
# [5] = read-out: Collagen I, COL1A1 (gene 1277); test: BSK_MyoF_CollagenI: BioMAP Diversity Plus: MyoF Assay for Collagen I Biomarker Activity (AID 2284238); conditions: primary human lung fibroblasts
# How it was run: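 ELISA readout of Collagen I after 24 h chemical treatment of primary human lung fibroblast cultures; gain of signal scored relative to DMSO vehicle baseline.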
# [6] = read-out: Collagen III, COL3A1 (gene 1281); test: BSK_MyoF_CollagenIII: BioMAP Diversity Plus: MyoF Assay for Collagen III Biomarker Activity (AID 2284239); conditions: primary human lung fibroblasts
# How it was run: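 Lung fibroblast culture; 24 h compound exposure; collagen III by ELISA; gain-of-signal fit vs DMSO baseline.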
# [7] = read-out: Interleukin 17F (IL17F), IL17F (gene 112744); test: BSK_BT_xIL17F: BioMAP Diversity Plus: BT Assay for Interleukin 17F (IL17F) Biomarker Activity (AID 2284243); conditions: primary human B cells with PBMC
# How it was run: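 Secreted IL-17F, read on LumineX xMAP beads, was taken as the endpoint. Cultures combined human B cells and peripheral blood mononuclear cells, sampled 24 hours after dosing, with DMSO serving as negative control.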
# [8] = read-out: Actin alpha 1 (ACTA1), ACTA1 (gene 58); test: BSK_MyoF_ACTA1: BioMAP Diversity Plus: MyoF Assay for Actin alpha 1 (ACTA1) Biomarker Activity (AID 2284244); conditions: primary human lung fibroblasts
# How it was run: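 Measured by ELISA: alpha-smooth muscle actin in human primary lung fibroblasts 24 h after dosing, with DMSO as baseline and upward signal change as the fitted direction.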
# [9] = read-out: Interleukin 2 (IL2), IL2 (gene 3558); test: BSK_BT_xIL2: BioMAP Diversity Plus: BT Assay for Interleukin 2 (IL2) Biomarker Activity (AID 2284245); conditions: primary human B cells with PBMC
# How it was run: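 Secreted interleukin-2 from human B cell/PBMC co-cultures, measured 24 h post-dosing by Luminex multiplex immunoassay. Upward-direction curve fitting against DMSO baseline.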
# [10] = read-out: Basic fibroblast growth factor (bFGF), FGF2 (gene 2247); test: BSK_MyoF_bFGF: BioMAP Diversity Plus: MyoF Assay for Basic fibroblast growth factor (bFGF) Biomarker Activity (AID 2284246); conditions: primary human lung fibroblasts
# How it was run: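 In this multiplexed cell system, lung fibroblasts (human primary) receive test chemical for 24 h before ELISA detection of bFGF; DMSO defines baseline and the analysis direction is positive.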
# [11] = read-out: Collagen IV, COL4A1 (gene 1282); test: BSK_MyoF_CollagenIV: BioMAP Diversity Plus: MyoF Assay for Collagen IV Biomarker Activity (AID 2284247); conditions: primary human lung fibroblasts
# How it was run: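 Activity is scored as a signal increase over DMSO in an ELISA for Collagen IV, measured on human lung fibroblasts at 24 h after chemical treatment. Cytotoxicity is checked in parallel cultures by sulforhodamine B total-protein staining.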
# [12] = read-out: Plasminogen activator inhibitor-1 (PAI1), SERPINE1 (gene 5054); test: BSK_MyoF_PAI1: BioMAP Diversity Plus: MyoF Assay for Plasminogen activator inhibitor-1 (PAI1) Biomarker Activity (AID 2284256); conditions: primary human lung fibroblasts;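 on outcome: PAI-1 protein level measured by ELISA in fibroblast cultures; PAI-1 read 24 h after compound addition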
# How it was run: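 MyoF lung fibroblasts, human primary; compound 24 h; PAI-1 ELISA; positive-direction fit vs DMSO baseline; parallel SRB total-protein staining for cytotoxicity.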
# [13] = read-out: Interleukin-8 (IL8), CXCL8 (gene 3576); test: BSK_MyoF_IL8: BioMAP Diversity Plus: MyoF Assay for Interleukin-8 (IL8) Biomarker Activity (AID 2284261); conditions: primary human lung fibroblasts
# How it was run: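 Lung fibroblasts (human primary) → chemical exposure → 24 h → IL-8 measured by ELISA. Signal increase scored versus DMSO control.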
# Decorin, DCN (gene 1634) = test: BSK_MyoF_Decorin: BioMAP Diversity Plus: MyoF Assay for Decorin Biomarker Activity (AID 2284265); conditions: primary human lung fibroblasts
# How it was run: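 ELISA readout of decorin, 24 h post-dosing; primary human lung fibroblast (MyoF) culture; gain-of-signal fit vs DMSO baseline.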
# [14] = TAMU_HCS_1.5hr_SingleDonor1434_Cytotoxicity: Cytotoxicity Assessment using High-content Screening (HCS) Fluorescent Imaging for the Texas A&M University (TAMU) 1.5-hr Human Induced Pluripotent Stem Cell (iPSC)-derived Cardiotoxicity Assay (AID 2284234; active means hit-call score of the fitted dose curve at least 0.9, where 1 is the maximum)
# How it was run: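 Human iPSC-derived cardiomyocytes dosed at 0.2, 1, 10, 100 uM final (0.5% DMSO) for 90 min at 37 C. Hoechst 33342-stained nuclei counted by 10x high-content imaging; POD is EC10, a 10% drop in total cell count versus DMSO.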
# [15] = read-out: Monokine induced gamma interferon (MIG), CXCL9 (gene 4283); test: BSK_KF3CT_MIG: BioMAP Diversity Plus: KF3CT Assay for Monokine induced gamma interferon (MIG) Biomarker Activity (AID 2284248); conditions: primary human keratinocytes with fibroblasts
# How it was run: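 ELISA read-out of MIG after 24 h chemical exposure of human skin primary co-culture (keratinocytes, foreskin fibroblasts). Gain of signal relative to DMSO negative control was analysed.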
# [16] = read-out: Plasminogen activator inhibitor-1 (PAI1), SERPINE1 (gene 5054); test: BSK_KF3CT_PAI1: BioMAP Diversity Plus: KF3CT Assay for Plasminogen activator inhibitor-1 (PAI1) Biomarker Activity (AID 2284252); conditions: primary human keratinocytes with fibroblasts
# How it was run: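 Signal is PAI-1 detected by ELISA in a human skin-derived keratinocyte/fibroblast co-culture, 24 h after dosing; DMSO served as negative control and baseline.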
# [17] = read-out: Interleukin-8 (IL8), CXCL8 (gene 3576); test: BSK_KF3CT_IL8: BioMAP Diversity Plus: KF3CT Assay for Interleukin-8 (IL8) Biomarker Activity (AID 2284254); conditions: primary human keratinocytes with fibroblasts
# How it was run: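 IL-8 read-out: ELISA, 24 h post-dose, human skin primary co-culture (keratinocytes + foreskin fibroblasts). DMSO = baseline; positive-direction fit.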
# [18] = CCTE_Mundy_HCI_Cortical_NOG_BPCount: CCTE's Neurite Outgrowth Assay in rat cortical cells for Branch Point Count, Mundy Lab (AID 2284237)
# How it was run: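 Measured 50.33 h after dosing, this morphology endpoint uses rat primary cortical cultures labelled for betaIII-tubulin. Branch points are quantified by high-content imaging, with DMSO as negative control and baseline.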
# [19] = CCTE_Mundy_HCI_hNP1_Casp3_7: CCTE's Caspase-Glo 3/7 Assay in human neuroprogenitor cells for Apoptosis, Mundy Lab (AID 2284240)
# How it was run: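 Neuroepithelial-lineage stem cells from WA09 embryonic cells were treated with chemicals after 40–44 h of culture. Twenty-four hours later, caspase-3/7 activation was detected luminescently after a 30 min room-temperature reagent step, with DMSO as baseline.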
smiles,measurement,setting,value
Cc1ccc(Nc2ccc(O)c3c2C(=O)c2ccccc2C3=O)cc1,outcome,[1],inactive
same,outcome,[2],inactive
same,outcome,[3],inactive
same,outcome,[4],inactive
same,outcome,[5],inactive
same,outcome,[6],inactive
same,outcome,[7],inactive
same,outcome,[8],inactive
same,outcome,[9],inactive
same,outcome,[10],inactive
same,outcome,[11],inactive
same,outcome,[12],inactive
same,outcome,[13],inactive
same,outcome,"Decorin, DCN (gene 1634)",inactive
CCCCCCCCCCCCCCCCCC(=O)OCC(CC)CCCC (stereo not drawn),outcome,[1],inactive
same,outcome,[2],inactive
same,outcome,[3],inactive
same,outcome,[4],inactive
same,outcome,[5],inactive
same,outcome,[6],inactive
same,outcome,[7],inactive
same,outcome,[8],inactive
same,outcome,[9],inactive
same,outcome,[10],inactive
same,outcome,[11],inactive
same,outcome,[12],inactive
same,outcome,[13],inactive
same,outcome,"Decorin, DCN (gene 1634)",inactive
c1ccc2c(c1)c1cccc3ccc4cccc2c4c31,outcome,[1],inactive
same,AC50,[2],2.63 µM (active)
same,outcome,[3],inactive
same,outcome,[4],inactive
same,outcome,[14],inactive
same,outcome,[5],inactive
same,outcome,[6],inactive
same,AC50,[7],20 µM (active)
same,outcome,[8],inactive
same,outcome,[9],inactive
same,outcome,[10],inactive
same,AC50,[11],0.0413 µM (active)
same,AC50,[12],0.016 µM (active)
same,outcome,[13],inactive
same,outcome,"Decorin, DCN (gene 1634)",inactive
CC1CCC(C(C)CS)CC1S (stereo not drawn),outcome,[1],inactive
same,outcome,[2],inactive
same,outcome,[3],inactive
same,AC50,[4],8.17 µM (active)
same,AC50,[5],5.96 µM (active)
same,AC50,[6],9.71 µM (active)
same,outcome,[7],inactive
same,AC50,[8],9.28 µM (active)
same,outcome,[9],inactive
same,AC50,[10],7.89 µM (active)
same,AC50,[11],11.8 µM (active)
same,AC50,[12],8.22 µM (active)
same,AC50,[13],11.1 µM (active)
same,AC50,"Decorin, DCN (gene 1634)",10.1 µM (active)
CCc1c(C)cc(N)c(CC)c1N,outcome,[1],inactive
same,outcome,[2],inactive
same,outcome,[3],inactive
same,outcome,[4],inactive
same,outcome,[5],inactive
same,outcome,[6],inactive
same,outcome,[7],inactive
same,outcome,[8],inactive
same,outcome,[9],inactive
same,outcome,[10],inactive
same,outcome,[11],inactive
same,outcome,[12],inactive
same,outcome,[13],inactive
same,outcome,"Decorin, DCN (gene 1634)",inactive
Cc1ccc(O)c(C(C)(C)C)c1,outcome,[1],inactive
same,outcome,[2],inactive
same,outcome,[3],inactive
same,AC50,[4],34.4 µM (active)
same,AC50,[5],35.4 µM (active)
same,AC50,[6],30.3 µM (active)
same,outcome,[7],inactive
same,AC50,[8],30.9 µM (active)
same,outcome,[9],inactive
same,AC50,[10],36.1 µM (active)
same,outcome,[11],inactive
same,AC50,[12],31.6 µM (active)
same,outcome,[13],inactive
same,outcome,"Decorin, DCN (gene 1634)",inactive
OC1OC[C@@H](O)[C@H](O)[C@H]1O (stereo partly drawn),outcome,[15],inactive
same,outcome,[16],inactive
same,outcome,[17],inactive
NCCNCCN,outcome,[15],inactive
same,outcome,[16],inactive
same,outcome,[17],inactive
O=P(c1ccccc1)(c1ccccc1)c1ccccc1,outcome,[1],inactive
same,outcome,[2],inactive
same,outcome,[3],inactive
same,outcome,[4],inactive
same,outcome,[5],inactive
same,outcome,[6],inactive
same,outcome,[7],inactive
same,outcome,[8],inactive
same,outcome,[9],inactive
same,outcome,[10],inactive
same,outcome,[11],inactive
same,outcome,[12],inactive
same,outcome,[13],inactive
same,outcome,"Decorin, DCN (gene 1634)",inactive
Nc1cc([N+](=O)[O-])ccc1Cl,outcome,[1],inactive
same,outcome,[2],inactive
same,outcome,[3],inactive
same,outcome,[4],inactive
same,outcome,[5],inactive
same,outcome,[6],inactive
same,outcome,[7],inactive
same,outcome,[8],inactive
same,outcome,[9],inactive
same,outcome,[10],inactive
same,outcome,[11],inactive
same,outcome,[12],inactive
same,outcome,[13],inactive
same,outcome,"Decorin, DCN (gene 1634)",inactive
O=C(O)C[C@H](O)C[C@H](O)/C=C/c1c(C2CC2)nc2ccccc2c1-c1ccc(F)cc1,outcome,[2],inactive
same,AC50,[3],2.42 µM (active)
same,outcome,[4],inactive
same,outcome,[5],inactive
same,AC50,[6],2.16 µM (active)
same,AC50,[7],3.26 µM (active)
same,AC50,[8],1.37 µM (active)
same,AC50,[9],5 µM (active)
same,outcome,[10],inactive
same,outcome,[11],inactive
same,AC50,[12],5 µM (active)
same,AC50,[13],1.1 µM (active)
same,outcome,"Decorin, DCN (gene 1634)",inactive
CN(C)C(=N)N=C(N)N,outcome,[18],inactive
same,outcome,[19],inactive
COC(=O)c1ccc(C)cc1,outcome,[1],inactive
same,outcome,[2],inactive
same,outcome,[3],inactive
same,outcome,[4],inactive
same,outcome,[5],inactive
same,outcome,[6],inactive
same,outcome,[7],inactive
same,outcome,[8],inactive
same,outcome,[9],inactive
same,outcome,[10],inactive
same,outcome,[11],inactive
same,outcome,[12],inactive
same,outcome,[13],inactive
same,outcome,"Decorin, DCN (gene 1634)",inactive
